For seven sequences, binding signal results are on record in paper PMC7862700, “An all-to-all approach to the identification of sequence-specific readers for epigenetic DNA modifications on cytosine”.

Holding throughout (experiment): DAPPL (digital affinity profiling via proximity ligation, sequencing); 10 mM Tris-HCl pH 7.5, 50 mM NaCl, 1 mM DTT, 4% glycerol, room temperature, 30 min; GST-TFs on glutathione beads, 16-mer random dsDNA library, 0.1% formaldehyde crosslink after washing; high values mean tight binding
Holding throughout (details): protein: recombinant; tags: N-terminal GST; dsDNA, one strand shown

In test [1] the target is T1, FLI1 (Homo sapiens, UniProt Q01543 1-452).
T1 sequence: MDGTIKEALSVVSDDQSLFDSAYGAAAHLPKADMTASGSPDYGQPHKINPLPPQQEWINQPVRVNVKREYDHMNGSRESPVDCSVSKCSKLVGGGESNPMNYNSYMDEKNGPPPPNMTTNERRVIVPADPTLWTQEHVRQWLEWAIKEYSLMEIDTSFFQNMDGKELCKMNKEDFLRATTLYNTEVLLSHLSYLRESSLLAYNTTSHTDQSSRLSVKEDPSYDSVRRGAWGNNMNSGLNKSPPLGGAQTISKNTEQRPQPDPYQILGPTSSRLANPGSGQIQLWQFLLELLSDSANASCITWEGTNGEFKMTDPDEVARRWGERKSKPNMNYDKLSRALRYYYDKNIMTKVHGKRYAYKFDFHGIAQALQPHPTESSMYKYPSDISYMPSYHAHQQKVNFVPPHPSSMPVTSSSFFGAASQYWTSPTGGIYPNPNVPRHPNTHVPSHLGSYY
Put shortly: (§1)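 Binding signal is each hexamer's read frequency for a factor divided by its frequency in the tag-only sample. The factors were GST-fused human transcription factors from yeast, captured on glutathione beads, DNA-barcoded and pooled with that sample. Pools were incubated with 200 nmole of a random double-stranded 16-mer DNA library in Tris/NaCl/DTT/glycerol buffer at room temperature for 30 min, then washed, crosslinked with 0.1% formaldehyde, proximity-ligated with BsaI/T4 ligase (1 h, 37 °C), PCR-amplified and sequenced on an Illumina NextSeq500.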

The target of test [2] is T2, ELK1 (Homo sapiens, UniProt P19419 1-428).
T2 sequence: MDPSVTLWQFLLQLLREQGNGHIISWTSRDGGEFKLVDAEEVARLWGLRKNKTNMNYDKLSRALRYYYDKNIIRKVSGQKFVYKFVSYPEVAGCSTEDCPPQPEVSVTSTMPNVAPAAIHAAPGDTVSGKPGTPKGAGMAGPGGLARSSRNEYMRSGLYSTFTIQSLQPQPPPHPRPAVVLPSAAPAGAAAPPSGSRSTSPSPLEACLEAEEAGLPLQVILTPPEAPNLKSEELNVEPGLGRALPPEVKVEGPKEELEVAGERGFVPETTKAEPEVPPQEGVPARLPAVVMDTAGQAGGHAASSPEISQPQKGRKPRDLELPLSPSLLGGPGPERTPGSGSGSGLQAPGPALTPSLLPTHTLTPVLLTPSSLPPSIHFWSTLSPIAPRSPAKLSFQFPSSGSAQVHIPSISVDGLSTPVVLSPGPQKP
Summed up:
as §1

Test [3] addresses T3, GABPA (Homo sapiens, UniProt Q06546 1-454).
T3 sequence: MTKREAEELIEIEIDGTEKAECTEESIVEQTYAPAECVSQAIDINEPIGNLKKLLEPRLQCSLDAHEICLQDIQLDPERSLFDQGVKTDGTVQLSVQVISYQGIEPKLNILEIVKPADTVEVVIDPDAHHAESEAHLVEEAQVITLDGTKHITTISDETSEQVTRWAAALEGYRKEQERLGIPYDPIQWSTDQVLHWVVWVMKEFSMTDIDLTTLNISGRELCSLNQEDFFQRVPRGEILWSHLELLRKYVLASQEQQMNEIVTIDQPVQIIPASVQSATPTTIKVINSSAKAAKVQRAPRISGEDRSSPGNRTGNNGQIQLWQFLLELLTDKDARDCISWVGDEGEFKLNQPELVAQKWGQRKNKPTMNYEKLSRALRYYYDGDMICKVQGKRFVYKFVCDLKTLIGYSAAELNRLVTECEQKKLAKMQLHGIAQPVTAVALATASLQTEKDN
Put shortly:
as §1

Test [4] deals with T4, ERG (Homo sapiens, UniProt P11308 1-479).
T4 sequence: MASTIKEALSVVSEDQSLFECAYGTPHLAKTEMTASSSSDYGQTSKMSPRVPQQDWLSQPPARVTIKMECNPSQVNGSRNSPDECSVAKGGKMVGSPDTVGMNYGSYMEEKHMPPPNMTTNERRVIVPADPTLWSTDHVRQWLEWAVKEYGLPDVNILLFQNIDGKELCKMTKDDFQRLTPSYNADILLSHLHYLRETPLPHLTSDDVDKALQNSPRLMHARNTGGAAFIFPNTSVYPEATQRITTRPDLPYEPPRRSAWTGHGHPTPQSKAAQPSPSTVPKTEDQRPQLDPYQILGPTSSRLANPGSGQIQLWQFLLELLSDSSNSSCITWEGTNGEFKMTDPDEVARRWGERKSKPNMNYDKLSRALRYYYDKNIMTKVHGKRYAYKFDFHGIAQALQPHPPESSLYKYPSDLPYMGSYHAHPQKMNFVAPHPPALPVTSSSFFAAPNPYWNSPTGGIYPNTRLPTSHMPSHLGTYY
Put shortly:
as §1

Test [5] addresses ELF1 (Homo sapiens, UniProt P32519 1-619). Summed up: as §1
Test [6] concerns the target T5, EHF (Homo sapiens, UniProt Q9NZC4 1-300).
T5 sequence: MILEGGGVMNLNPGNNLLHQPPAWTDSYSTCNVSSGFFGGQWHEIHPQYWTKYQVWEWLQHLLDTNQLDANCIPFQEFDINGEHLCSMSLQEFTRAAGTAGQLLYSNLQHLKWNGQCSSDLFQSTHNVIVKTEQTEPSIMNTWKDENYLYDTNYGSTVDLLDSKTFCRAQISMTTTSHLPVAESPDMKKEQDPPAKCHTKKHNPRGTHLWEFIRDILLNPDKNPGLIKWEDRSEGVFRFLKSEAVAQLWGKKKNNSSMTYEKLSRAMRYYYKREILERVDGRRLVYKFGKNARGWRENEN
Summed up:
as §1

Test [7] addresses SPI1 (Homo sapiens, UniProt P17947 1-270). Put shortly:
as §1

In test [8] the target is SPIB (Homo sapiens, UniProt Q01892 1-262). Put shortly:
as §1

The target in test [9] is T6, ELK3 (Homo sapiens, UniProt P41970 1-407).
T6 sequence: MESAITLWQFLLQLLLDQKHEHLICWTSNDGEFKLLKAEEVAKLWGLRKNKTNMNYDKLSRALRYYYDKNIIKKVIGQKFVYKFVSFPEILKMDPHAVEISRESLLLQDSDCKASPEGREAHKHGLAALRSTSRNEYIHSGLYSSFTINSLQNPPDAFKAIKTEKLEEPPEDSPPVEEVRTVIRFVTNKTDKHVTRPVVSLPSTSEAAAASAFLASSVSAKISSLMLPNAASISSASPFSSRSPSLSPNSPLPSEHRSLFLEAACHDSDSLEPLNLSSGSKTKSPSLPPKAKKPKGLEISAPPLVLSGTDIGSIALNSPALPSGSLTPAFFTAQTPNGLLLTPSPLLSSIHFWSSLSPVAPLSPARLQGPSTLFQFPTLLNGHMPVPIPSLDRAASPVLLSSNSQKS
Summed up:
as §1

Chain of SPIB (Q01892 whole entry): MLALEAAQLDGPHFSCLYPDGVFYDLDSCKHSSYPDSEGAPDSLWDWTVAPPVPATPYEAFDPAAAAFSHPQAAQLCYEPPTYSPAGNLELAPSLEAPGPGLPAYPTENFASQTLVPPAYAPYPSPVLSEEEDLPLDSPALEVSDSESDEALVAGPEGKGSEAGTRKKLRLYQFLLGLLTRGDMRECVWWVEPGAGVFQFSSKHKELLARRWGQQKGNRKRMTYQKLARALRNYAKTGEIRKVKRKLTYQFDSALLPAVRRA
Chain of ELF1 (P32519 whole entry): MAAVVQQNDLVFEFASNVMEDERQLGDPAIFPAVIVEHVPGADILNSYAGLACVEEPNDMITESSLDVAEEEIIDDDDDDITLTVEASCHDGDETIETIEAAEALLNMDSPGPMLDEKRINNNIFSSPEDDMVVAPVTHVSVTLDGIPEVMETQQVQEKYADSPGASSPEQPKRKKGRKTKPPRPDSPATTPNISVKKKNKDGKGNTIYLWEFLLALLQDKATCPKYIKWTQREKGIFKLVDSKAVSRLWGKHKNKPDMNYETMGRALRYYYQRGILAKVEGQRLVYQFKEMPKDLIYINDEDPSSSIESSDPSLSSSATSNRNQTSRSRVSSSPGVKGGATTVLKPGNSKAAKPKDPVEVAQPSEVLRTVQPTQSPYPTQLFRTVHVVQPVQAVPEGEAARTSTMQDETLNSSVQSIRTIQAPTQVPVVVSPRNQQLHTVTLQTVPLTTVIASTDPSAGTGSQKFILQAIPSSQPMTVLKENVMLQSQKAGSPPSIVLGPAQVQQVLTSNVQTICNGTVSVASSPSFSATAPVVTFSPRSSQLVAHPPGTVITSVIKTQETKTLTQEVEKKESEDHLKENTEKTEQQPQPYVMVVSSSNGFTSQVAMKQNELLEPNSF

On to CCTGCT, for which the binding signal in test [1] was 1.46 fold enrichment (6-mer frequency, TF over GST control); in [2], 1.72 fold enrichment (6-mer frequency, TF over GST control); in [3], 1.46 fold enrichment (6-mer frequency, TF over GST control); in test [4] it was 1.65 fold enrichment (6-mer frequency, TF over GST control); in [5] it was 1.61 fold enrichment (6-mer frequency, TF over GST control); in test [6] it was 1.61 fold enrichment (6-mer frequency, TF over GST control). The binding signal in test [7] is 1.78 fold enrichment (6-mer frequency, TF over GST control); in test [8], 1.59 fold enrichment (6-mer frequency, TF over GST control); in [9], 1.61 fold enrichment (6-mer frequency, TF over GST control).
On to TTTCAC, for which the binding signal in test [1] was 1.39 fold enrichment (6-mer frequency, TF over GST control); in test [2], 1.34 fold enrichment (6-mer frequency, TF over GST control); in test [3] it was 1.37 fold enrichment (6-mer frequency, TF over GST control); in test [4], 1.33 fold enrichment (6-mer frequency, TF over GST control); in test [5] it was 1.43 fold enrichment (6-mer frequency, TF over GST control); in test [6] it was 1.3 fold enrichment (6-mer frequency, TF over GST control). The binding signal in test [7] is 1.34 fold enrichment (6-mer frequency, TF over GST control); in [8], 1.27 fold enrichment (6-mer frequency, TF over GST control); in [9], 1.39 fold enrichment (6-mer frequency, TF over GST control).
Consider CGATTC, for which the binding signal in test [1] was 1.31 fold enrichment (6-mer frequency, TF over GST control); in test [2] it was 1.21 fold enrichment (6-mer frequency, TF over GST control); in [3], 1.23 fold enrichment (6-mer frequency, TF over GST control); in [4], 1.12 fold enrichment (6-mer frequency, TF over GST control); in test [5], 1.24 fold enrichment (6-mer frequency, TF over GST control); in [6] it was 1.17 fold enrichment (6-mer frequency, TF over GST control). The binding signal in [7] is 1.2 fold enrichment (6-mer frequency, TF over GST control); in [8] it was 1.24 fold enrichment (6-mer frequency, TF over GST control); in test [9], 1.15 fold enrichment (6-mer frequency, TF over GST control).
As to TCTTTG, the binding signal is 1.18 fold enrichment (6-mer frequency, TF over GST control) in test [1]; 1.18 fold enrichment (6-mer frequency, TF over GST control) in [2]; 1.2 fold enrichment (6-mer frequency, TF over GST control) in test [3]; 1.25 fold enrichment (6-mer frequency, TF over GST control) in [4]; 1.25 fold enrichment (6-mer frequency, TF over GST control) in [5]; 1.21 fold enrichment (6-mer frequency, TF over GST control) in test [6]. The binding signal was 1.21 fold enrichment (6-mer frequency, TF over GST control) in test [7]; 1.05 fold enrichment (6-mer frequency, TF over GST control) in [8]; 1.31 fold enrichment (6-mer frequency, TF over GST control) in test [9].
Take TTCGCT: the binding signal in [1] is 1.19 fold enrichment (6-mer frequency, TF over GST control); in test [2], 1.17 fold enrichment (6-mer frequency, TF over GST control); in test [3], 1.32 fold enrichment (6-mer frequency, TF over GST control); in test [4], 1.28 fold enrichment (6-mer frequency, TF over GST control); in [5] it was 1.18 fold enrichment (6-mer frequency, TF over GST control); in test [6], 1.07 fold enrichment (6-mer frequency, TF over GST control). Besides, the binding signal is 1.16 fold enrichment (6-mer frequency, TF over GST control) in test [7]; 1.47 fold enrichment (6-mer frequency, TF over GST control) in test [8]; 1.45 fold enrichment (6-mer frequency, TF over GST control) in [9].
With CATTCC, the binding signal in [1] was 1.29 fold enrichment (6-mer frequency, TF over GST control); in [2] it was 1.2 fold enrichment (6-mer frequency, TF over GST control); in [3], 1.27 fold enrichment (6-mer frequency, TF over GST control); in test [4], 1.25 fold enrichment (6-mer frequency, TF over GST control); in test [5], 1.25 fold enrichment (6-mer frequency, TF over GST control); in [6], 1.19 fold enrichment (6-mer frequency, TF over GST control). The binding signal in [7] is 1.25 fold enrichment (6-mer frequency, TF over GST control); in test [8], 1.3 fold enrichment (6-mer frequency, TF over GST control); in test [9], 1.3 fold enrichment (6-mer frequency, TF over GST control).
As to ACCTAA, the binding signal in test [1] was 1.19 fold enrichment (6-mer frequency, TF over GST control); in test [2], 1.08 fold enrichment (6-mer frequency, TF over GST control); in [3], 1.17 fold enrichment (6-mer frequency, TF over GST control); in test [4], 1.13 fold enrichment (6-mer frequency, TF over GST control); in test [5], 1.18 fold enrichment (6-mer frequency, TF over GST control); in test [6] it was 1.12 fold enrichment (6-mer frequency, TF over GST control). For the same sequence, the binding signal in test [7] was 1.2 fold enrichment (6-mer frequency, TF over GST control); in test [8], 1.19 fold enrichment (6-mer frequency, TF over GST control); in test [9], 1.2 fold enrichment (6-mer frequency, TF over GST control).
